This passage reports potency estimated from few doses results from article PMC11062922 (Nature Chemical Biology, 2023).

Read-outs that look alike come from different tables or passages of the source.

Common to all, as to set-up: species or system human, MV4-11 + K-562 + COLO205 + SK-N-BE2 + OVCAR-8
For experiment [1], the system named is MAPK10. The settings on record: read-out: apparent Kd, compound concentrations: 100 nM and 1000 nM (sheet 'Samples'), n = 1.
The test system of experiment [2] is MARK4. The settings on record: read-out: apparent Kd; compound concentrations: 100 nM and 1000 nM (sheet 'Samples'), CATDS: 0.22058260458437301; n = 1.
Experiment [3] relates to PIK3CB. The settings on record: read-out: apparent Kd; compound concentrations: 100 nM and 1000 nM (sheet 'Samples'), CATDS: 0.29379902166128602; n = 1.
Experiment [4] relates to RIOK2. The settings on record: read-out: apparent Kd, n = 1.
Experiment [5] relates to MAPK14. The settings on record: read-out: apparent Kd, compound concentrations: 100 nM and 1000 nM (sheet 'Samples'), n = 1.
Experiment [6] relates to MAPK9. The settings on record: read-out: apparent Kd; compound concentrations: 100 nM and 1000 nM (sheet 'Samples'), CATDS: 0.21193161628333601; n = 1.
Experiment [7] deals with MAPKAPK2. The settings on record: read-out: apparent Kd, n = 1.
Experiment [8] deals with NLK. The settings on record: read-out: apparent Kd; compound concentrations: 100 nM and 1000 nM (sheet 'Samples'), CATDS: 0.13689405577896799; n = 1.
Experiment [9] relates to NQO1. The settings on record: read-out: apparent Kd, n = 1.
In experiment [10] the test system is MAPK11. The settings on record: read-out: apparent Kd, compound concentrations: 100 nM and 1000 nM (sheet 'Samples'), n = 1.
In experiment [11] the test system is STK26. The settings on record: read-out: apparent Kd; compound concentrations: 100 nM and 1000 nM (sheet 'Samples'), CATDS: 0.44700655759470098; n = 1.
Experiment [12] concerns PIK3C2A. The settings on record: read-out: apparent Kd; compound concentrations:100 nM and 1000 nM (sheet 'Samples'); n = 1.
Experiment [13] concerns PIK3C3. The settings on record: read-out: apparent Kd; compound concentrations:100 nM and 1000 nM (sheet 'Samples'); n = 1.
Experiment [14] concerns PIM2. The settings on record: read-out: apparent Kd; compound concentrations:100 nM and 1000 nM (sheet 'Samples'); n = 1.
The mark [15] stands for this setting: compound concentrations:100 nM and 1000 nM (sheet 'Samples').

`COC(=O)Nc1nc2ccc(Sc3ccc(NC(=O)Nc4cc(C(F)(F)F)ccc4F)cc3)cc2[nH]1.O=S(=O)(O)O` [GW607049C]: the potency estimated from few doses was 1.55 µM in experiment [1] (CATDS: 0.243888047714692); 1.93 µM in experiment [2]; 1.09 µM in [3]; 1.44 µM in experiment [4] (compound concentrations: 100 nM and 1000 nM (sheet 'Samples'), CATDS: 0.25235817930049498).
`Cn1c(=O)c(Sc2ccccc2F)cc2cnc(NC3CCOCC3)nc21` [RO4944065-000]: the potency estimated from few doses in experiment [1] (CATDS: 0.25998811221784501) is 0.524 µM; in experiment [5] (CATDS: 0.14533669978761299) it was 1.58 µM; in experiment [6], 0.732 µM; in experiment [7] (compound concentrations: 100 nM and 1000 nM (sheet 'Samples'), CATDS: 0.161840015907707), 1.23 µM; in experiment [8], 1.84 µM; in experiment [9] (compound concentrations: 100 nM and 1000 nM (sheet 'Samples'), CATDS: 0.141428074132052), 1.69 µM.
Regarding `Cl.Cn1c(=O)c(Oc2ccc(F)cc2F)cc2cnc(NC(CO)CO)nc21` [RO3310123-001], the potency estimated from few doses in experiment [1] (CATDS: 0.34863308961168299) was 1.5 µM; in experiment [5] (CATDS: 0.88366158604644096) it was 0.106 µM.
In the case of `O=C(O)/C=C/C(=O)O.OCCCNc1nccc(-c2c(-c3ccc(F)cc3)nn3cc(C(F)(F)F)ccc23)n1` [GW569293E], the figures for the potency estimated from few doses in experiment [1] (CATDS: 0.51132000357216201) and in experiment [5] (CATDS: 0.48917036256560797) were 1.43 µM and 1.57 µM, respectively.
Regarding `Fc1ccc(Nc2nccc(-c3c(-c4ccc(Cl)cc4)nn4ncccc34)n2)cc1F` [GW829058X], the potency estimated from few doses in [1] (CATDS: 0.57984182911323701) was 0.726 µM; in experiment [5] (CATDS: 0.43948476052302998) it was 1.28 µM.
As for `Cc1ccc(NC(=O)c2cccc(N3CCCCC3)c2)cc1-c1ccc(C(=O)NCC2CC2)cc1` [GSK1917008A], the potency estimated from few doses is 0.591 µM in [10] (CATDS: 0.21712264720535299); 0.0648 µM in [5] (CATDS: 0.45448285689505602); 0.0645 µM in [7] (compound concentrations: 100 nM and 1000 nM (sheet 'Samples'), CATDS: 0.455787440841948).
In the case of `CN1CCN(CC#Cc2cccc(C(=O)c3cnn(-c4ccc(F)cc4)c3N)c2)CC1.Cl` [RO1154309-001], the values for the potency estimated from few doses in experiment [10] (CATDS: 0.56724832291410499) and in experiment [11] were 0.811 µM and 1.31 µM, respectively.
In the case of `CN(C)CC#Cc1cccc(C(=O)c2cnn(-c3ccc(F)cc3)c2N)c1.Cl` [RO1154641-001], the results for the potency estimated from few doses in experiment [10] (CATDS: 0.57557980724534297) and in experiment [5] (CATDS: 0.44196522207196598) were 0.758 µM and 1.3 µM, respectively.
On to `Cl.Nc1c(C(=O)c2cccc(-c3cccnc3)c2)cnn1-c1ccc(F)cc1F` [RO1164194-001], for which the figures for the potency estimated from few doses in experiment [10] (CATDS: 0.82795584306013303) and in [5] (CATDS: 0.35813974934326798) were 0.112 µM and 0.968 µM, respectively.
In the case of `O=c1[nH]c2nc(NC3CCOCC3)ncc2cc1Oc1ccc(F)cc1F` [RO3310867-000], the potency estimated from few doses in experiment [5] (CATDS: 0.37744016768512201) is 0.00996 µM.
Regarding `COCCNC(=O)c1ccc(-c2cc(C(=O)NC3CC3)cc(F)c2C)cc1` [GW868318X], in [5] (CATDS: 0.55857087808569805), the potency estimated from few doses is 0.0227 µM.
With `Cl.Cn1c(=O)c(Oc2ccc(F)cc2)cc2cnc(NC3CCOCC3)nc21` [RO3304882-001], the potency estimated from few doses in experiment [5] (CATDS: 1) was 1.03 µM.
Regarding `Cl.Cn1c(=O)c(Oc2ccccc2F)cc2cnc(NC3CCOCC3)nc21` [RO3304805-001], the potency estimated from few doses in experiment [9] (setting [15]) is 1.48 µM.
As to `O=C1NC(=O)C(c2ccc(Cl)cc2)=C1Nc1cccc(Cl)c1` [SB-317651], the potency estimated from few doses was 2.45 µM in experiment [12], 1.57 µM in experiment [13], 1.32 µM in experiment [14] and 1.5 µM in experiment [4] (setting [15]).
Consider `CC(=O)N1CCC(Nc2ncc3cc(Oc4ccc(F)cc4F)c(=O)n(C)c3n2)CC1` [RO5043011-000], for which the potency estimated from few doses in [5] (CATDS: 0.40238945157455502) is 0.0409 µM; in experiment [7] (setting [15]) it was 0.0142 µM.
For the molecule `C[C@@H](CS(C)(=O)=O)Nc1ncc2cc(Oc3ccc(F)cc3F)c(=O)n(C)c2n1` [RO5044198-000], the potency estimated from few doses was 0.0884 µM in experiment [5] (CATDS: 0.48313667011563999); 0.0974 µM in experiment [7] (compound concentrations: 100 nM and 1000 nM (sheet 'Samples'), CATDS: 0.45912582310815703); 1.41 µM in [9] (compound concentrations: 100 nM and 1000 nM (sheet 'Samples'), CATDS: 0.21043150555446399).
Regarding `OCCCNc1nccc(-c2c(-c3cccc(C(F)(F)F)c3)nn3cc(C(F)(F)F)ccc23)n1` [GW630813X], the potency estimated from few doses was 1.06 µM in experiment [5] (CATDS: 0.49980022483794101); 1.06 µM in [7] (compound concentrations: 100 nM and 1000 nM (sheet 'Samples'), CATDS: 0.50019993493019099).
